Measurements from PubChem BioAssay AID463173 (ICCB-Longwood Screening Facility, Harvard Medical School, 2010).
About 4,300 (8.3%) of roughly 52,000 compounds were called active. The entries come from a sample that favours actives as a whole. Values without a mark were called inactive. Rule as the data show it: active = survival mostly below about 52% (no sharp cut-off); inactive = mostly above about 56%.

test system: DeltatarO mutant; assay: growth inhibition of S. aureus wild type versus tarO mutant, primary screen, teichoic acid synthesis inhibitors, RN4220, OD600 (AID 463173); conditions: OD600, 18 h, active compounds read low, screened at 18.75 µg/mL (by protocol)

Row | Compound | survival
1 | CCCCOc1ccc(C(=O)NCCc2sc(-c3ccc(OC)c(OC)c3)nc2C)cc1 | 72%
2 | O=C(CC1Nc2cccc3cccc(c23)NC1=O)Nc1ccc(F)cc1 (stereo not drawn) | 111%
3 | O=C1CCC(=O)N1CC(=O)N1CCCc2ccccc21 | 85%
4 | N=c1n(CCO)c2ccccc2n1CCOc1ccc(F)cc1 | 40% (active)
5 | Cc1ccc(CN(Cc2ccco2)C(=O)COc2ccc(Cl)cc2Cl)cc1 | 96%
6 | CCOC(=O)c1cc(NC(=O)c2ccc(C)cc2)c(=O)n2c1oc1ccc(Cl)cc12 | 55%
7 | CCOC(=O)C1=C(CN2CCN(c3ccccc3F)CC2)NC(=O)NC1c1ccc(OC)cc1 (stereo not drawn) | 70%
8 | CCOC(=O)c1ccc(Nc2nc3nonc3nc2NCc2ccco2)cc1 | 5% (active)
9 | CCCN(C(=O)c1cc2c(=O)oc3ccccc3c2s1)c1ccccc1C | 54%
10 | Cc1ccc2cccc(NC(=O)c3ccc(-c4ccc(Cl)cc4Cl)o3)c2n1 | 67%
11 | CCOc1ccc(-c2ncnn2-c2sc3c(c2C#N)CCCCC3)cc1 | 5% (active)
12 | CCc1nc2nc(C)cc(Nc3ccc(Br)cc3F)n2n1 | 128%
13 | CCOC(=O)c1cnc2ccc(C)cc2c1Nc1ccc(N(CC)CC)cc1 | -5% (active)
14 | Fc1cccc(Cl)c1CNCCSc1nnnn1-c1ccccc1 | 79%
15 | O=C(NCCc1csc2nc(-c3ccc(F)cc3)nn12)c1cccc(C(F)(F)F)c1 | 78%
16 | CCOC(=O)c1cc2c(=O)n3ccccc3nc2n(Cc2ccco2)c1=NC(=O)c1cc(C)cc(C)c1 | 29% (active)
17 | CCc1nc(C)cn1S(=O)(=O)c1ccc(Cl)c(Cl)c1OC | 71%
18 | CCC(C(=O)Nc1cc(Cl)ccc1OC)n1nc(-c2ccccc2)ccc1=O (stereo not drawn) | 24% (active)
19 | CC(=O)Nc1ccc(NC(=O)CC(C)n2ccc(C)n2)cc1 (stereo not drawn) | 52% (active)
20 | COc1ccccc1C1c2c(-c3ccc(Cl)cc3)n[nH]c2C(=O)N1c1ccc(C)cc1 (stereo not drawn) | 79%
21 | CCOC(=O)c1ccc(NC(=O)c2c(NCc3cccs3)sc3c2CCCCC3)cc1 | 104%
22 | Cc1cccc(NC(=O)CSc2nc(=O)n(CCN3CCOCC3)c3c2CCC3)c1 | 86%
23 | CCc1ccc(C2c3c(-c4cc(C)ccc4O)n[nH]c3C(=O)N2CCO)cc1 (stereo not drawn) | 61%
24 | Cc1ccccc1CNC(=O)CCCn1c(=O)c2cccn2c2cccnc21 | 114%

Row | Compound | survival
25 | O=C(NC1CCCCC1)NC1CCN(Cc2nnnn2Cc2ccc(F)cc2)CC1 | 88%
26 | Oc1ccccc1C1OCC(C2CC=CCC2)CO1 (stereo not drawn) | 96%
27 | O=C(C1CCN(c2ncnc3c2nc2n3CCCCC2)CC1)N1CCN(c2ccc(Cl)cc2)CC1 | 81%
28 | Cc1cc(Nc2cccc(C(F)(F)F)c2)ncn1 | 54%
29 | CCc1ccc(C(=O)COC(=O)C(Cc2c[nH]c3ccccc23)NC(=O)c2ccc(Br)cc2)cc1 (stereo not drawn) | 142%
30 | CCc1ccc(-c2cc(C)no2)cc1S(=O)(=O)Nc1ccc(C)cn1 | 55%
31 | COc1ccc(-c2noc(CCC(=O)Nc3ccccc3Cl)n2)cc1OC | 97%
32 | COc1cccc(CNC(=O)c2ccc(Cn3c(SCc4ccccc4)nc4cccnc43)cc2)c1 | 74%
33 | Cn1cc(S(=O)(=O)N2CCCC2)cc1C(=O)N1CCN(c2cccc(Cl)c2)CC1 | 73%
34 | COc1ccc(-c2c3c(=O)n(C)c(=O)n(C)c3c3n2-c2ccccc2NC3c2ccc(OC)cc2)cc1 (stereo not drawn) | 74%
35 | CCC(=O)N1CCc2cc(S(=O)(=O)NC(Cc3ccccc3)C(=O)O)ccc21 (stereo not drawn) | 25% (active)
36 | CC(C)CC(=O)Nc1nnc(S(=O)(=O)N(CC(C)C)c2ccccc2)s1 | 111%
37 | CCc1ccc(NC(=O)c2ccc(NS(=O)(=O)c3c(C)noc3C)cc2)cc1 | 48%
38 | COC(=O)c1c(NC(=O)Nc2ccc(Cl)cc2)sc(C)c1C | 74%
39 | COc1ccc(-c2nnc(SCC(=O)Nc3c(C)cccc3C)nc2-c2ccc(OC)cc2)cc1 | 92%
40 | COc1cccc(C(=O)NC2CC(=O)N(c3ccc4c(c3)OCCO4)C2)c1OC (stereo not drawn) | 107%
41 | COc1ccccc1Nc1c2c(nc3ccc(NC(=O)c4cccc(F)c4)cc13)CCCC2 | 70%
42 | Cc1cccc(Cn2cc(S(=O)(=O)c3cccc(Cl)c3)c(=O)c3cc(F)c(N4CCOCC4)cc32)c1 | 85%
43 | CCC1CCc2c(sc(NC(=O)C3c4ccccc4Oc4ccccc43)c2C(=O)OC)C1 (stereo not drawn) | 72%
44 | Cc1ccc(C(=O)Nc2c(C(=O)NC(C)(C)C)oc3ccccc23)cc1 | 32% (active)
45 | Cc1ccc(Cn2c(CO)cnc2SCC(=O)Nc2ccc(C)c(Cl)c2)cc1 | -5% (active)
46 | COc1cc(OC)c(NS(=O)(=O)c2c(C(=O)N3CCC(C)CC3)c(C)n(C)c2C)cc1Cl | 17% (active)
47 | O=C(/C=C/c1ccccc1)Nc1ccc2c(c1)OCCO2 | 76%
48 | CCn1c(=O)cc(SCC(=O)NCCc2ccc(Cl)cc2)c2ccccc21 | 76%

Row | Compound | survival
49 | COc1ccc(C(=O)OCc2cc(=O)n3nc(C4CC4)sc3n2)cc1OC | 91%
50 | Cc1ccc(Cl)cc1N1CCN(C(=O)c2ccc(NC(=O)c3nsc4ccccc34)cc2)CC1 | 6% (active)
51 | Cc1ccc2onc(CC(=O)N(C)c3ccccc3)c2c1 | 52%
52 | COc1ccc(N2CCN(C(=O)c3cc4c(-c5ccccc5F)nn(C)c4s3)CC2)cc1 | 65%
53 | COc1ccc(-c2cnnn2-c2ccc(NC(=O)c3ccccc3OC)cc2)cc1 | 107%
54 | CCn1c(=O)cc(OCC(=O)N2CCN(c3ccc(OC)cc3)CC2)c2ccccc21 | 71%
55 | COc1ccc(-c2noc(CNS(=O)(=O)c3ccc(Br)cc3)n2)cc1OC | 70%
56 | Cc1nn(-c2ccccc2)c2sc(C(=O)NN=C3CCCC3)cc12 | 109%
57 | C#CCn1c(=NC(=O)c2ccc3c(c2)OCCO3)sc2cc(OC)c(OC)cc21 | 102%
58 | Cc1ccc(-n2nc(C)c3c(C(F)(F)F)cc(-c4cccnc4)nc32)cc1C | 42%
59 | Cc1ccc(Nc2nc3ccc(C(=O)c4ccccc4)cc3n3c(C)nnc23)c(C)c1 | 105%
60 | Cn1c(SCC(N)=O)nnc1-c1ccc(S(=O)(=O)N2CCCC2)cc1 | 79%
61 | O=C(/C=C/c1ccccc1)Nc1nc2n(n1)C(c1ccc(Cl)cc1)C=C(c1ccccc1)N2 (stereo not drawn) | 38% (active)
62 | COc1ccc(CNc2oc(COc3cccc(C)c3)nc2C#N)cc1 | 40% (active)
63 | CC(C)(C)C1CCc2onc(C(=O)Nc3sc4c(c3C(N)=O)CCCC4)c2C1 (stereo not drawn) | 45% (active)
64 | CCOC(=O)c1c(C)[nH]c(CCC(=O)NCc2cccc(C)c2)c1C | 70%
65 | COc1ccc(CC(=O)Nc2nc3c(s2)CCCC3)cc1 | 95%
66 | Cc1ccc(N2C(=O)C(CC(=O)Nc3ccc(F)cc3)N(Cc3ccc4c(c3)OCO4)C2=O)cc1 (stereo not drawn) | 70%
67 | CCCNC(=O)N1[C@H](c2cccs2)[C@@H](C)C(=O)[C@@H](C)[C@@H]1c1cccs1 | 107%
68 | Cc1ccc(-n2nc(C(=O)N3CCN(c4cccc(C(F)(F)F)c4)CC3)c3c4ccccc4n(C)c3c2=O)cc1 | 95%
69 | CCCCc1ccc(NC(=O)C2(C)Cc3ccccc3C(=O)O2)cc1 (stereo not drawn) | 75%
70 | Cc1c(NC(=O)Nc2ccccc2C(F)(F)F)sc2nc3n(c(=O)c12)CCC(C)CC3 (stereo not drawn) | 83%
71 | O=C(NCC1CCCO1)C12CC3CC(CC(C3)C1)C2 (stereo not drawn) | 109%
72 | CCC1CN(C(=O)NCc2cccc(OC)c2)c2ccccc2O1 (stereo not drawn) | 62%

Row | Compound | survival
73 | O=C(Nc1ccc(C(=O)N2CCN(c3ccc(Cl)cc3)CC2)cc1)c1nsc2ccccc12 | 72%
74 | O=C(NC1CCCC1)c1ccc2c(=O)n(Cc3ccccc3)c(SCc3cccc([N+](=O)[O-])c3)nc2c1 | 106%
75 | Cc1ccc(CNS(=O)(=O)c2cc3c(cc2Cl)NC(=O)CO3)o1 | 106%
76 | CCOC(=O)c1ccc(-c2ccc(/C=C(\C#N)c3nc4ccc(C)cc4[nH]3)o2)cc1 | 32% (active)
77 | CCOc1cc2c(cc1OCC)C(CC(=O)O)N(C(=O)Nc1ccc(Br)c(C)c1)CC2 (stereo not drawn) | 81%
78 | CCOc1ccc(-n2nc3ccc(NC(=O)c4cccc(F)c4)cc3n2)cc1 | 84%
79 | COc1ccc(NC(=O)C2=CC(c3cccs3)=NS(=O)(=O)N2C)cc1 | 94%
80 | CSc1ccc(CCNC(=O)Cn2nc(C)n3c(cc4sccc43)c2=O)cc1 | 88%
81 | CC(C)c1cnc2c(c1SCC(=O)N1CCCCC1)c(=O)n(C)c(=O)n2C | 107%
82 | CCCSc1nnc2c(n1)OC(c1sccc1C)Nc1ccccc1-2 (stereo not drawn) | 79%
83 | COC(=O)CSc1nc2c(cc1C#N)CCCC2 | 106%
84 | N#Cc1c(Nc2ccccc2)sc(C(=O)c2cccs2)c1N | 75%
85 | O=S(=O)(c1ccc2[nH]c3c(c2c1)CCCCC3)N1CCN(c2ccccc2)CC1 | 91%
86 | CN(C)S(=O)(=O)c1ccc(S(=O)(=O)N(CC(=O)Nc2ccccc2)C2CC2)cc1 | 94%
87 | CC1CCCN(c2csc3ccccc3c2=O)C1 (stereo not drawn) | 69%
88 | COc1cc(OC)c(NC(=O)COc2ccccc2-c2nnc(-c3ccccc3)o2)cc1Cl | 95%
89 | CCN(CC)S(=O)(=O)c1ccc2c(c1)N(CC(=O)N1CCN(c3cccc(C(F)(F)F)c3)CC1)C(=O)CO2 | 68%
90 | Fc1ccc(CN2CCc3nc(N4CCN(c5ccccc5F)CC4)ncc3C2)c(F)c1 | 77%
91 | CCOC(=O)c1c(C)oc2nc(C)nc(NCc3cccc(OC)c3)c12 | 72%
92 | CC(C)(C)C(=O)N1c2ccccc2CCc2ccccc21 | 84%
93 | COc1cccc(C(=O)N(Cc2cccc(Cl)c2)Cc2ccco2)c1 | 68%
